Assay [1] in a line: qHTS assay to identify small molecule antagonists of the glucocorticoid receptor (GR) signaling pathway - cell viability counter screen (AID 720693). Further: nearly all actives have a fitted effect of over 55% in size. Further: potency means the concentration at half of the fitted maximal effect. In general terms: In qHTS, concentration-response curves come from the screen itself.
Assay [2] can be described thus: qHTS assay for identifying genotoxic compounds that show differential cytotoxicity against isogenic chicken DT40 cell lines with known DNA damage response pathways - wild type cell line (AID 743012). Further: nearly all actives have a fitted effect of over 60% in size. Further: potency means the concentration at half of the fitted maximal effect. A digest of the protocol:
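CellTiter-Glo luminescence readout of viability in wild type DT40 cells after 40 h compound exposure at 37 C/5% CO2; 300 cells/well; reagent incubated 30 min at room temperature before reading.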

The nature of assay [3]: qHTS assay to identify small molecule antagonists of the androgen receptor (AR) signaling pathway - cell viability counter screen (AID 743033; further: nearly all actives have a fitted effect of over 45% in size; further: potency means the concentration at half of the fitted maximal effect).
Assay [4] in a line: qHTS assay to identify small molecule antagonists of the androgen receptor (AR) signaling pathway using the MDA cell line - cell viability counter screen (AID 743041; further: nearly all actives have a fitted effect of over 45% in size; further: potency means the concentration at half of the fitted maximal effect). A digest of the protocol: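 qHTS viability read-out; MDA-kb2 AR-luc; R1881-stimulated; 16 h exposure at 37C, 0% CO2; CellTiter-Fluor, 30 min; fluorescence intensity.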
The nature of assay [5]: qHTS assay for identifying genotoxic compounds that show differential cytotoxicity against isogenic chicken DT40 cell lines with known DNA damage response pathways - Rad54/Ku70 mutant cell line (AID 743015). Further: nearly all actives have a fitted effect of over 60% in size. Further: potency means the concentration at half of the fitted maximal effect.
Assay [6] in a line: qHTS assay for identifying genotoxic compounds that show differential cytotoxicity against isogenic chicken DT40 cell lines with known DNA damage response pathways - Rev3 mutant cell line (AID 743014). Further: nearly all actives have a fitted effect of over 55% in size. Further: potency means the concentration at half of the fitted maximal effect.
For assay [7], the target named is Androgen receptor (Homo sapiens) (UniProt P10275). Description: qHTS assay to identify small molecule antagonists of the androgen receptor (AR) signaling pathway (AID 743035; active means well fitted inhibition curve with a large enough effect in the signal ratio in the repeat runs, not every such curve was filed as active; the % refers to the signal ratio; further: potency means the concentration at half of the fitted maximal effect). A digest of the protocol:
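AR-bla HEK293 reporter cells; 4 h settle at 37C/5% CO2; compound + R1881 agonist, 16 h at 37C; LiveBLAzer B/G FRET substrate 2 h RT; fluorescence intensity read. qHTS format.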

For assay [8] the target is unchanged. Description: qHTS assay to identify small molecule agonists of the androgen receptor (AR) signaling pathway (AID 743036; active means well fitted activation curve with a large enough effect in the signal ratio in the repeat runs, with a control signal flat, not every such curve was filed as active; the % refers to the signal ratio). A digest of the protocol:
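AR-bla HEK293 cells, 2,000/well; 4 h preincubation 37C/5% CO2; compound (DMSO) 16 h at 37C; LiveBLAzer B/G FRET substrate 2 h RT; fluorescence intensity read-out.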

Assay [9] has the same target. Description: qHTS assay to identify small molecule agonists of the androgen receptor (AR) signaling pathway using the MDA cell line (AID 743040; further: nearly all actives have a fitted effect of over 20% in size). A digest of the protocol:
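Agonist activity is measured as luciferase luminescence in human MDA-kb2 cells whose MMTV reporter responds to both AR and GR. Compounds in DMSO incubate 16 h at 37C, 0% CO2, and ONE-Glo is read after 30 min.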

For assay [10] the target is unchanged. Nature of the assay: qHTS assay to identify small molecule antagonists of the androgen receptor (AR) signaling pathway using the MDA cell line (AID 743042; further: nearly all actives have a fitted effect of over 55% in size; further: potency means the concentration at half of the fitted maximal effect). A digest of the protocol:
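MDA-kb2 cells (human breast carcinoma, stably carrying an MMTV-luciferase reporter responsive to AR and GR) were plated at 3,000 cells/well and preincubated 5 hr at 37C, then given compound plus R1881 agonist for 16 h. ONE-Glo luminescence was read.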

“And” between values parts separate entries of the source, which are not always exact repeats. Equal values may be shown once. Results filed as inconclusive are left out. Some structures have more than one record in an assay (separate samples or runs), and their calls can disagree. The source made the active and inactive calls. Unless noted, the call rests on the fitted dose curve; in most records, active means well fitted curve in the direction sought with a large enough effect in the repeat runs; inconclusive means weak or mixed curves; inactive means no such curve, though single readings can be large; an effect the other way counts as inactive or inconclusive.

Data on 21 compounds can be found in PubChem BioAssay (Tox21).

Sequence of Androgen receptor (Homo sapiens) (P10275 whole entry, looked up): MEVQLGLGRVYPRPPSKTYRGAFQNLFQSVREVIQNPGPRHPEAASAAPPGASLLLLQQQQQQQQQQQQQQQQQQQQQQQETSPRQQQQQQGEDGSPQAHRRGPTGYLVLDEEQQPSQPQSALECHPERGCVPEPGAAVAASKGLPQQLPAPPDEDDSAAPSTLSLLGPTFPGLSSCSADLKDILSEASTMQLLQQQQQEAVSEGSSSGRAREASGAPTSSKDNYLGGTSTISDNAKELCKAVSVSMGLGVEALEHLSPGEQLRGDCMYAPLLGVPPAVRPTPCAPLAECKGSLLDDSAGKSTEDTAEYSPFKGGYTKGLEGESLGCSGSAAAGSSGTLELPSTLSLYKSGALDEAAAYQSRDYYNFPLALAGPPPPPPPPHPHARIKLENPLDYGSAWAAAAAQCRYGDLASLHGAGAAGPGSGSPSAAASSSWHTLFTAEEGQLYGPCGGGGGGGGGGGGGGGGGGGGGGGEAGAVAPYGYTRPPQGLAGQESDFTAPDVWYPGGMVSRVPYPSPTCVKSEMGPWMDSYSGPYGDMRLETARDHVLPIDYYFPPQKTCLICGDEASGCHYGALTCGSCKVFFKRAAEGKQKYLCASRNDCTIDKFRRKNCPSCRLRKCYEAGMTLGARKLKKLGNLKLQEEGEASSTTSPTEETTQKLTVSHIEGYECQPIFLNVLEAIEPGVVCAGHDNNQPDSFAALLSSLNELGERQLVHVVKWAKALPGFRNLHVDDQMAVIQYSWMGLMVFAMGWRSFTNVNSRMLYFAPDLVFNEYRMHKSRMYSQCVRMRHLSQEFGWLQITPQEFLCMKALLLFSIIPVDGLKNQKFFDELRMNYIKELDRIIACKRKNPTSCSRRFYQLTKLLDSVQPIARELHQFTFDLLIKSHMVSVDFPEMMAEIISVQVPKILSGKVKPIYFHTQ

On to `O=C(Nc1ccc2c(O)c(N=Nc3ccc(N=Nc4ccc(S(=O)(=O)O)cc4)cc3)c(S(=O)(=O)O)cc2c1)c1ccccc1`, for which the Potency entry in assay [1], in assay [2] and in assay [3] was “inactive” throughout. Besides, the Potency in assay [4] was 24.3 µM (active).

In the case of `OC1CCCc2ccccc21` (centres undefined), the Potency result in [1], in [2], in assay [3] and in assay [4] was “inactive” each time.

On to `CC(C)CCCCCOC(=O)CCS`, for which the Potency entry in [1], in assay [2], in [5] and in [3] was “inactive” in each case.

Turning to `Cc1cc(C(C)(C)C)c(O)c(C)c1Cn1c(=O)n(Cc2c(C)cc(C(C)(C)C)c(O)c2C)c(=O)n(Cc2c(C)cc(C(C)(C)C)c(O)c2C)c1=O`, the Potency result in [1], in assay [6], in assay [5], in [3] and in assay [4] was “inactive” each time.

For `Oc1c(I)cc(Cl)c2cccnc12`, the Potency result in [1], in assay [7], in assay [8], in [4] and in assay [10] was “inactive” throughout. For the same compound, the Potency in assay [6] was 11.9 µM (active) and 15.3 µM (active); in assay [5], 16.8 µM (active) and 19.3 µM (active); in assay [3], “inactive and 17.3 µM (active)”. Moreover, in [9], the compound was classed as inactive.

`Nc1ccc(NCCO)c([N+](=O)[O-])c1`: the Potency entry in [1], in assay [2], in assay [5] and in [3] was “inactive” each time.

In the case of `C[Si](Cl)(c1ccccc1)c1ccccc1`, the Potency entry in [1], in assay [2] and in assay [3] was “inactive” in each case.

As for `Cc1c(C)c([N+](=O)[O-])c(C(C)(C)C)c([N+](=O)[O-])c1C`, the Potency entry in [1], in assay [2], in assay [3] and in assay [4] was “inactive” throughout.

On to `NC[C@H]1O[C@H](O[C@H]2[C@H](O[C@@H]3O[C@H](CO)[C@@H](O)[C@H]3O)C(O)[C@H](N)C[C@@H]2N)[C@H](N)[C@@H](O)[C@@H]1O` (some centres undefined), for which the Potency entry in [1], in [6], in assay [5] and in assay [3] was “inactive” each time.

On to `Clc1sc(Cl)c(Cl)c1Cl`, for which the Potency entry in assay [1], in [6], in assay [5], in assay [3], in assay [7] and in assay [8] was “inactive” in each case. For the same compound, the Potency result in [10] was “inactive”. Besides, the call in [9] was inactive.

`Cc1cc(C(C)(C)C)cc(C)c1CC1=NCCN1`: the Potency result in assay [1], in [2], in assay [5] and in [4] was “inactive” in each case.

`CN(C)c1ccc(C(=C2C=CC(=[N+](C)C)C=C2)c2ccc(N(C)C)cc2)cc1`: the Potency in assay [1] is 6.01 µM (active) and 3.45 µM (active) and 9.77 µM (active); in assay [6] it was 473 nM (active) and 483 nM (active) and 243 nM (active); in assay [5], 422 nM (active) and 483 nM (active) and 193 nM (active); in assay [3], 1.69 µM (active) and 1.37 µM (active) and 347 nM (active); in [7], 347 nM (active); in assay [4], 3.35 µM (active) and 7.66 µM (active) and 4.33 µM (active). Also, the Potency in [10] was 2.37 µM (active) and 859 nM (active) and 864 nM (active). In addition, in [9], the call was inactive.

In the case of `CCOC(=O)Cn1cccc1-c1nc(-c2ccc(OC)cc2)c(-c2ccc(OC)cc2)s1`, the Potency entry in assay [1], in assay [6], in [5], in assay [3], in assay [7] and in assay [4] was “inactive” each time. The Potency result in assay [10] is “inactive”. The compound was classed as inactive in [9].

Turning to `Cc1nc2n(c(=O)c1CCN1CCC(c3noc4cc(F)ccc34)CC1)CCCC2`, the Potency result in [1], in assay [5], in assay [3] and in assay [4] was “inactive” each time. Besides, the Potency in assay [2] was 9.44 µM (active).

Turning to `CCCCCc1ccc(Cl)cc1`, the Potency entry in [1], in assay [6], in assay [5] and in assay [3] was “inactive” in each case.

With `Cc1ccc(-c2ccccc2)cc1`, the Potency result in [1], in assay [2], in assay [3] and in assay [4] was “inactive” throughout.

Turning to `CC(C)NC[C@@H](O)COc1ccc(CC(N)=O)cc1`, the Potency entry in assay [1], in [2], in assay [6] and in assay [4] was “inactive” in each case.

For `O=C1CCCCCCCCCCCCCCCO1`, the Potency result in assay [1], in assay [2], in assay [5], in [3] and in assay [4] was “inactive” throughout.

For `C=CCn1c(=O)n(CC=C)c(=O)n(CC=C)c1=O`, the Potency result in [1], in assay [2], in assay [3] and in assay [4] was “inactive” in each case.

As to `Nc1ccc(Oc2ccc(Cl)cc2)cc1`, the Potency entry in [1], in assay [2] and in assay [3] was “inactive” in each case. Moreover, the Potency in assay [5] was 59.8 µM (active).

With `CCOC(=O)c1ccc(C2CCC(NC[C@H](O)COc3ccc(O)c(NS(C)(=O)=O)c3)CC2)cc1` (some centres undefined), the Potency result in [1] and in assay [4] was “inactive” each time. Moreover, the Potency in assay [2] is 0.356 µM (active); in assay [6] it was 100 nM (active); in assay [3] it was 45.2 µM (active).
